Structures are written as SMILES. The campaign covered roughly 260,000 compounds. About 890 (0.34%) were called active. A call without a number means that no potency is given here. Not shown: some 1% with an inconclusive outcome. This is one part of a sample in which actives are shown more often than they occur. A number with no mark means an inactive call. The call rests on the fitted dose curve; in most records, active means well fitted activation curve with a large enough effect; inconclusive means small, poorly fitted or top-dose-only effect; inactive means no such curve, though single readings can be large or run the other way.
Potency means the concentration at half of the fitted maximal effect.

For this assay, the target named is Pyruvate kinase PKM (Homo sapiens) (UniProt P14618). Nature of the assay: qHTS Assay for Activators of Human Muscle isoform 2 Pyruvate Kinase. Further: nearly all actives have a fitted effect of over 55% in size. Conditions: purified PKM2, Kinase-Glo ATP luminescence; Potency: activation; series mostly up to 57.5 µM. The text has this: NIH Chemical Genomics Center [NCGC] Matthew G. Vander Heiden, M.D., Ph.D. [Harvard Medical School, 77 Avenue Louis Pasteur, Boston, MA 02115] MLPCN Grant: 1 R03 MH085679-01 NCGC Assay Overview: Human pyruvate kinase muscle 2 (hPK-M2) enzyme was supplied as a highly purified (>95% pure) preparation from Harvard Medical School and assayed for its ability to generate ATP from ADP using phosphoenolpyruvate (PEP) as a substrate. ATP generation was detected in a coupled reaction by luciferase-mediated luminescence, an ATP-dependent process. […] The enzyme was assayed at an intermediate level of activity to screen for both inhibitors and activators.
Pyruvate kinase PKM (Homo sapiens), sequence (P14618 whole entry, looked up, canonical isoform): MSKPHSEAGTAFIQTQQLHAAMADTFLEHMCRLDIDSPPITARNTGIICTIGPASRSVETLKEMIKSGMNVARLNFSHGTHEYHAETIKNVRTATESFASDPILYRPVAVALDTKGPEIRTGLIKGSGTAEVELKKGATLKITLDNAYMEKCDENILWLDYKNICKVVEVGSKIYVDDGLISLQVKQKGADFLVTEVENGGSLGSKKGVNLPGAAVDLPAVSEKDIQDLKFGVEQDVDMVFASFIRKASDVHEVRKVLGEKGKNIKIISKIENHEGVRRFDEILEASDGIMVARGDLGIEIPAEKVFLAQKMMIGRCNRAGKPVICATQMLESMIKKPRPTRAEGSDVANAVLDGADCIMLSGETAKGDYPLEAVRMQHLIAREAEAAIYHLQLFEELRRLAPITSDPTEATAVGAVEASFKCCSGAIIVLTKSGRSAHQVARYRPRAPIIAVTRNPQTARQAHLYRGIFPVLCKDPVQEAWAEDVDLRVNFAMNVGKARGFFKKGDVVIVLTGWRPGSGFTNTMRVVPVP
NCGC Assay Protocol Summary: Three uL of substrate mix (at r.t.) in assay buffer (50 mM Imidazole pH7.2, 50 mM KCl, 7 mM MgCl2, 0.01% Tween 20, 0.05% BSA) was dispensed into white solid bottom 1,536 well microtiter plates so that the final concentrations of substrates in the assay were 0.1 mM ADP and 0.5 mM PEP. 23 nL of compound were delivered by a pin tool and 1 uL of enzyme mix in assay buffer (4 degree Celsius) was added. Plates were incubated at room temperature for 1 hour. Two uL of detection mix (Kinase-Glo, Promega; at 4 degree Celsius protected from light) was added and luminescence read by a ViewLux (Perkin Elmer) at 5 second exposure/plate. Data were normalized to the uninhibited and AC100 inhibition (no enzyme). To monitor activation, the first column contained a titration of the activator, NCGC00031955-01 (16-point 1:2 dilutions in duplicate starting at 57 uM) and the first 16 rows of column 4 contained 57 uM of NCGC00031955-01.
On the technique in general: qHTS replaces the single test concentration by a dilution series.
On to `N#C[C@]1(S(=O)(=O)c2ccccc2)C[C@@H]2ON=C(c3cccc(Br)c3)[C@@H]2C1`, for which the Potency entry was “inactive”. In the case of `Cc1cccc(NC(=S)NCCc2ccc(Cl)cc2)c1C`, the Potency entry was “inactive”. Same read-out and setting: then `Cc1ccccc1-c1nnn(CC(=O)c2ccc(S(=O)(=O)N3CCCC3)cc2)n1`, with 7.94 µM (active).

For the molecule `FC(F)(F)c1cccc(Nc2ncnc3ccccc23)c1`, the Potency result was “inactive”.

For `CCOC(=O)c1cc(C(=O)Nc2ccc(S(=O)(=O)Nc3ccc(OC)cc3)cc2)nn1C`, the Potency result was “inactive”. Turning to `COc1ccc(-n2cc(-c3ccccc3)c3c(=S)nc[nH]c32)cc1`, the activation was -7.56% [at 0.46 µM, 0% is enzyme alone, no compound]. As to `COc1ccc(-c2nn(-c3ccccc3)cc2/C=C2/SC(=S)N(CCCC(=O)O)C2=O)c(C)c1`, the activation is -3.19% [at 11.5 µM, 0% is enzyme alone, no compound]. As to `CCCNC(=O)c1ccc(N2CCC3(CC2)CC(c2ccc(Cl)cc2)=NO3)c([N+](=O)[O-])c1`, the Potency result was “inactive”. Still for that read-out and setting: then `O=c1cc(Cn2nnc(-c3ccc(Cl)cc3)n2)nc2sccn12`, with 14.1 µM (active). Same read-out and setting: then `Cc1cc(C(F)(F)F)nc(SCC(=O)Nc2nccs2)n1`, with “inactive”; and `C/C(=N\N(C)C)c1ccc(OCCOc2ccc([N+](=O)[O-])cc2)cc1`, with “inactive”. On to `O=C(NCc1ccc(Cl)cc1)c1cc2c(nc3sccn32)s1`, for which the Potency result is “inactive”. Still for that read-out and setting: then `CN(C)N=Nc1ccc2nc[nH]c2c1`, with 10 µM (active); and `CCn1c(SCc2cc(=O)n3ccsc3n2)nc2ccccc21`, with “inactive”; and `CN(C(=O)CC1C(=O)NCCN1Cc1ccc(F)cc1Cl)C1CCCCC1` (centres undefined), with “inactive”. Still for that read-out and setting: next, `CC(C)c1ccc(S(=O)(=O)N2CCN(C(=O)c3ccc(N4CCCC4)c([N+](=O)[O-])c3)CC2)cc1`: “inactive”; `O=C(NCC(=O)N1CCN(c2ncc(C(F)(F)F)cc2Cl)CC1)c1ccc(Br)o1`: “inactive”. On the same count and under the same terms, next, `CSc1ccc(S(=O)(=O)N2CCC(C(=O)NCCc3ccccc3)CC2)cc1`: “inactive”.

For the molecule `C/C=C\C=C\C(=O)N1CC2(CC(c3cccc(NC(=O)/C(C)=C\C)c3)=NO2)C[C@H]1C(N)=O` (some centres undefined), the Potency was 3.55 µM (active).

For the molecule `CCOC(=O)C1(CCOc2ccccc2)CCN(Cc2ccc(C#CCCO)cc2)CC1`, the Potency entry was “inactive”.

As to `COc1cc(/C=N\Nc2nc(-c3cccs3)c(NC(C)=O)s2)ccc1O`, the Potency is 11.2 µM (active). On the same count and under the same terms, then `COc1ccc(NS(=O)(=O)c2ccc(N3CCN(CCO)CC3)c([N+](=O)[O-])c2)cc1`, with “inactive”; and `CCN1C(=S)N[C@@H](CCc2ccccc2)[C@H](C(=O)OC)[C@H]1C`, with “inactive”. For the molecule `O=C(NCCN1CCN(C(=O)c2cccc([N+](=O)[O-])c2)CC1)C(=O)NCc1ccc(Cl)cc1`, the Potency result was “inactive”. For the molecule `O=C(Nc1ncc([N+](=O)[O-])s1)C1COc2ccccc2O1` (centres undefined), the Potency result is “inactive”. Same read-out and setting: next, `O=[N+]([O-])c1ccc2c(c1)Nc1nc3ccccc3nc1N2`: “inactive”; `Cc1ccccc1C(=O)N1CCN(c2ccc(NC(=O)c3cccs3)cc2)CC1`: “inactive”. The same measure, in the same setting: then `O=C(c1cc(C(=O)N2CCN(c3ccc(F)cc3)CC2)cc([N+](=O)[O-])c1)N1CCN(c2ccc(F)cc2)CC1`, with “inactive”. Take `O=c1c2ccccc2nc(CSc2nnnn2-c2ccccc2)n1-c1ccccc1`: the Potency entry is “inactive”. Take `O=C(NC(=S)Nc1ccc(Cl)cc1Cl)C1CC1`: the Potency result was “inactive”. The same measure, in the same setting: next, `O=S(=O)(NC1CCCCC1N1CCN(c2ccccc2F)CC1)c1ccccc1` (centres undefined): “inactive”; `CC(C)c1ccc(NC(=O)C2CCCN(S(=O)(=O)c3cccnc3)C2)cc1` (centres undefined): “inactive”; `CC(=O)CCC(=O)c1ccc2ccccc2c1`: “inactive”.

With `CCOc1cc(/C=N/Nc2cc(C)nc3ccc(C)cc23)ccc1O`, the Potency result is “inactive”. Still for that read-out and setting: next, `COc1cc(/C=N/Nc2nc3ccccc3s2)ccc1O`: “inactive”; `COC(=O)c1[nH]c2ccccc2c1NC(=O)CN1CCCc2ccccc21`: 28.2 µM (active); `CC/C(O)=N\S(=O)(=O)c1ccc(N=NN(C)C)cc1`: “inactive”. Same read-out and setting: next, `O=C(Nc1cccc(C(F)(F)F)c1)c1cnccn1`: “inactive”; `CCCn1c(C2CCCN2c2nc(-c3ccc(C)cc3)cs2)nc2cc(Cl)c(N3CCCCC3)cc21` (centres undefined): “inactive”; `Cc1cc2c(cc1S(=O)(=O)NCc1ccc(Cl)cc1)OCC(=O)N2`: “inactive”. Same read-out and setting: then `O=C(CCCC(=O)N1CCN(c2cccc(Cl)c2)CC1)c1ccccc1`, with “inactive”. Consider `COCc1cc(=O)n2[nH]c(C)c(-c3ccccc3)c2n1`, for which the activation was -8.06% [at 11.5 µM, 0% is enzyme alone, no compound].

In the case of `COc1ccc(N2CCN(S(=O)(=O)CCNC(=O)C34CC5CC(CC(C5)C3)C4)CC2)cc1`, the Potency result is “inactive”. Still for that read-out and setting: then `CC(C)NS(=O)(=O)c1ccc(OCC(=O)NC2CCCCCC2)cc1`, with “inactive”; and `C=CCn1c(SCC(=O)NCC2CCCO2)nc2sc(C)c(C)c2c1=O` (centres undefined), with “inactive”; and `COc1ccc(CCNS(=O)(=O)c2cc3c(cc2C)NC(=O)CO3)cc1OC`, with “inactive”. Still for that read-out and setting: next, `Cc1c(C=O)c2ccccc2n1CCOc1ccccc1`: “inactive”. Still for that read-out and setting: next, `O=C(NC(=S)NC1CCCCC1)c1ccc(Cl)cc1`: “inactive”.

Take `c1ccc(Cc2ccc(OCCn3ccnc3)cc2)cc1`: the Potency entry is “inactive”. Still for that read-out and setting: next, `CSc1ccc(S(=O)(=O)Nc2cccc(F)c2)cc1`: “inactive”; `O=C(CC1C(=O)NCCN1C(=O)c1ccc([N+](=O)[O-])cc1)Nc1cccc(Cl)c1` (centres undefined): “inactive”. Same read-out and setting: then `COc1ccccc1CN(C)C(=O)c1cc2ccccc2o1`, with “inactive”; and `CN(CC1CCCO1)S(=O)(=O)c1ccc(C(=O)Nc2ccc([N+](=O)[O-])cc2)cc1` (centres undefined), with “inactive”; and `O=C(c1ccccc1)N1CCN(C(=O)c2cc3nc(-c4ccccc4)cc(C(F)(F)F)n3n2)CC1`, with “inactive”. Still for that read-out and setting: then `O=c1c2ccccc2nnn1CSc1nnnn1-c1ccccc1`, with 28.2 µM (active); and `COc1cc(/C=C/C(=O)N2CCc3ccccc3C2)cc(OC)c1OC`, with “inactive”; and `Cc1ccc(C)c(S(=O)(=O)Nc2cc(C)on2)c1`, with “inactive”.

Take `CCCc1cc(C(=O)N2CCCC(CO)(CCCc3ccccc3)C2)n(C)n1` (centres undefined): the Potency result is “inactive”. The same measure, in the same setting: then `Cc1ccc2nc(C)cc(N/N=C/c3ccc(F)cc3)c2c1`, with 15.8 µM (active); and `COc1ccc(N2CCN(S(=O)(=O)c3ccc4c(c3)NC(=O)C(C)C(=O)N4)CC2)cc1` (centres undefined), with “inactive”. On the same count and under the same terms, next, `CC(C)(C)NC(=O)Cn1nnc(-c2ccccc2Cl)n1`: “inactive”; `C=CCNC(=S)/N=c1/ccccn1Cc1ccccc1`: “inactive”. On the same count and under the same terms, then `Cc1ccc(-n2ncc3c2CC(C)(C)CC3NC(=O)Cc2c(C)noc2C)cc1` (centres undefined), with “inactive”; and `CC[C@]1(c2ccccc2OC)C(=O)N(C(=O)OC)N1C(=O)OC`, with “inactive”; and `O=C(NCc1ccco1)c1cccn2c(=O)c3c4c(sc3nc12)CCCC4`, with 25.1 µM (active).

In the case of `C=CCn1c(SCc2csc(C)n2)nc2scc(-c3ccc(C)o3)c2c1=O`, the Potency is 10 µM (active). As to `O=C(Nc1nc2ccc([N+](=O)[O-])cc2s1)c1ccc(S(=O)(=O)N2CCCc3ccccc32)cc1`, the Potency entry is “inactive”. For the molecule `CCCC(C(=O)NC1CCCC1)N(C(=O)Cn1nnc(-c2ccc(C)o2)n1)c1cccc(O)c1` (centres undefined), the Potency entry is “inactive”. On to `CC1CCCCC1NC(=O)CCS(=O)(=O)c1ccc2c(c1)NC(=O)CO2` (centres undefined), for which the activation is 0.549% [at 0.46 µM, 0% is enzyme alone, no compound].

Regarding `COc1ccc(OCc2cc(C(=O)N3CCCC3)no2)c2ccccc12`, the Potency result is “inactive”.

As to `Cc1cc(C)n(C(=O)c2ccc(S(=O)(=O)N3CCCC3)cc2)n1`, the Potency entry was “inactive”. Same read-out and setting: then `CC(C)c1ccc(NC2CCCN(C(=O)c3ccncc3)C2)cc1` (centres undefined), with “inactive”.

With `COc1cccc(OCC(O)CNC(=O)c2oc3c(C)c(C)ccc3c2C)c1` (centres undefined), the Potency entry is “inactive”.

Turning to `O=C(NCc1ccccn1)C1CCN(S(=O)(=O)c2ccc(Br)cc2)CC1`, the Potency entry was “inactive”.

`CC(=O)N1c2ccc(S(=O)(=O)N3CCCC(C(=O)Nc4cccc(F)c4)C3)cc2CC1C` (centres undefined): the Potency result was “inactive”.

In the case of `Cc1ccccc1CN1C[C@@H]2C[C@@H](c3cn(C)nc3-c3ccccc3)N3CCC[C@@]23C1=O`, the Potency was 5.62 µM (active).

Turning to `O=C(CCCCCn1c(=S)[nH]c2ccsc2c1=O)NC1CCCCC1`, the activation is 13.9% [at 0.46 µM, 0% is enzyme alone, no compound]. Consider `COC(=O)c1ccc(CN2CCCC(C(=O)Nc3cccc(-n4cnnn4)c3)C2)cc1` (centres undefined), for which the Potency entry is “inactive”. Same read-out and setting: then `Cc1nc(SCC(=O)N2CC(=O)Nc3ccccc32)c2c(C)c(C)sc2n1`, with 12.6 µM (active); and `CC(=O)Nc1cccc(Nc2nc(-c3cccs3)nc3ccccc23)c1`, with “inactive”. On the same count and under the same terms, next, `COc1nnc(-c2ccc(C)c(S(=O)(=O)N(C)C)c2)c2ccccc12`: “inactive”; `CCCn1c(C2CCCN2c2nc(-c3ccc(OC)cc3)cs2)nc2ccccc21` (centres undefined): “inactive”.

For `Cc1ccc(S(=O)(=O)N2CCN(C)CC2)cc1`, the Potency entry is “inactive”.

For `N=c1oc2ccccc2cc1C(=O)NCc1ccccc1`, the Potency entry was “inactive”. Same read-out and setting: then `O=C(Nc1cccc(-n2cnnn2)c1)c1cccnc1`, with “inactive”.

With `Cc1cccc(-n2ncc(Cl)c(Cl)c2=O)c1`, the Potency result is “inactive”. The same measure, in the same setting: next, `COc1ccc(Nc2ncnc3ccc(Br)cc23)c(OC)c1`: “inactive”. Still for that read-out and setting: then `COc1ccc(CN2CCCC(N3CCc4ccccc4C3)C2)c(O)c1` (centres undefined), with “inactive”; and `O=C(NCc1ccc2c(c1)OCO2)C1CCCN(S(=O)(=O)c2cccs2)C1` (centres undefined), with “inactive”; and `O=C(NCc1cccs1)C1CCN(S(=O)(=O)c2ccc3c(c2)OCCO3)CC1`, with 3.98 µM (active). Same read-out and setting: then `COc1ccccc1-c1nnc(SCC(=O)Nc2cc(C)on2)o1`, with “inactive”; and `O=C(NCc1ccccn1)c1c(O)c2c([nH]c1=O)CCCC2`, with 3.16 µM (active).

On to `Cc1ccc(C)c(S(=O)(=O)Nc2cccc(-n3cnnn3)c2)c1`, for which the Potency is 14.1 µM (active). On the same count and under the same terms, then `S=C(Nc1ccc(Br)cc1)NC1CCN(Cc2ccccc2)CC1`, with “inactive”. Take `Cc1cc(NC(=O)c2ccco2)c(=O)n(Cc2c(F)cccc2Cl)c1`: the Potency entry was “inactive”.

For the molecule `Cc1cccc(CSc2nc3c(c(=O)n2C)SCC3)c1`, the Potency is 15.8 µM (active).

Consider `CN(NS(=O)(=O)c1cccs1)c1ncc(C(F)(F)F)cc1Cl`, for which the Potency result was “inactive”. Turning to `COc1ccc(Cl)cc1NC(=O)c1cccc(N2C(=O)C3CC=CCC3C2=O)c1` (centres undefined), the Potency result is “inactive”. Still for that read-out and setting: next, `C=C(C)Cn1c(SCC(=O)NCc2ccco2)nc2sc3c(c2c1=O)CCC3`: “inactive”.

The record behind these values is PubChem BioAssay AID1631 (National Center for Advancing Translational Sciences (NCATS), 2009).
